In PubChem BioAssay (NCATS):
Results filed as inconclusive are left out. Active and inactive are the calls of the source. Unless noted, calls follow the shape of the dose curve; as a rule, active = well fitted curve in the direction sought with a large enough effect; inconclusive = small, poorly fitted or top-dose-only effect, or another doubt; inactive = no such curve, though single readings can be large; an effect the other way counts as inactive or inconclusive.

Tests used:
[1] = biological target: Thioredoxin reductase 1, cytoplasmic (Rattus norvegicus) (UniProt O89049); test: qHTS Assay for Inhibitors of Mammalian Selenoprotein Thioredoxin Reductase 1 (TrxR1) (AID 488773); settings: purified TrxR1 enzyme activity; Potency: inhibition; series mostly up to 57.1 µM; also: nearly all actives have a fitted effect of over 40% in size; also: potency is read from the fitted curve at half-maximal effect
Chain of Thioredoxin reductase 1, cytoplasmic (Rattus norvegicus) (O89049 whole entry, looked up): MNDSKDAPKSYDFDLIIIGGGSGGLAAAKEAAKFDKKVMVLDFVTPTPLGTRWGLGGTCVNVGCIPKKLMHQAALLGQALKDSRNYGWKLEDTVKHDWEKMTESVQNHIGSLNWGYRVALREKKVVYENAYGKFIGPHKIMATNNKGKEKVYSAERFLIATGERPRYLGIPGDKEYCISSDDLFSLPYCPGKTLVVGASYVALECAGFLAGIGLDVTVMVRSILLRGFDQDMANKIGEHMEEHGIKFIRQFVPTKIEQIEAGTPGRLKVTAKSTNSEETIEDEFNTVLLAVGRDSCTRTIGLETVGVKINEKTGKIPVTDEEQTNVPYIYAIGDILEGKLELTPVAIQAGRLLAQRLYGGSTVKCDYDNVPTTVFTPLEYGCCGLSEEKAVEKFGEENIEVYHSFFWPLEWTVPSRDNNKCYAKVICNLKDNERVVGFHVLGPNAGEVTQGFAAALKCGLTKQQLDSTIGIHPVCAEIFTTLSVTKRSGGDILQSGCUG
How it was run: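 Inhibition is scored from the loss of NADPH fluorescence between first and last reads of an 8-min kinetic run. Selenite (400 uM) was the substrate, added after 15 min compound preincubation at room temperature.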

[2] = biological target: M-phase phosphoprotein 8 (Homo sapiens) (UniProt Q99549); test: qHTS Validation Assay for Inhibitors for MPP8 Chromodomain Interactions with Methylated Histone Tails (AID 488949); settings: AlphaScreen MPP8 binding to H3K9me3 peptide; series mostly up to 57.1 µM;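 also: 50 nM MPP8 with 50 nM peptide preformed then compounds added for 30 min; AlphaScreen signal from MPP8 chromodomain bound to biotinylated H3K9me3 peptide; top concentration of the series differs between compounds; % is scaled to controls: 0 for no effect and ±100 for the full control effect; nearly all actives have a fitted effect of over 55% in size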
How it was run: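 50 nM MPP8 + 50 nM b-H3K9me3 peptide, PBS pH 7.4/0.01% Tween-20, 30 min RT; + cpd 30 min RT; + AlphaScreen donor/Ni-chelate acceptor beads 10 ug/mL final, 30 min dark; luminescence read.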

[3] = biological target: Methanococcus maripaludis chaperonin (MmCpn) (UniProt Q6LX38); test: High-Throughput Screening for Modulators of Cytosolic Chaperonin Activity: MmCpn Primary Screen (AID 488978); settings: Purified MmCpn ATPase activity, ADP HTRF detection, 10 min; series mostly up to 76.9 µM;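 also: 50 nM MmCpn enzyme hydrolysing 30 µM ATP at 37 °C; 0% is about no effect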
Chain of Methanococcus maripaludis chaperonin (MmCpn) (Q6LX38 1-543): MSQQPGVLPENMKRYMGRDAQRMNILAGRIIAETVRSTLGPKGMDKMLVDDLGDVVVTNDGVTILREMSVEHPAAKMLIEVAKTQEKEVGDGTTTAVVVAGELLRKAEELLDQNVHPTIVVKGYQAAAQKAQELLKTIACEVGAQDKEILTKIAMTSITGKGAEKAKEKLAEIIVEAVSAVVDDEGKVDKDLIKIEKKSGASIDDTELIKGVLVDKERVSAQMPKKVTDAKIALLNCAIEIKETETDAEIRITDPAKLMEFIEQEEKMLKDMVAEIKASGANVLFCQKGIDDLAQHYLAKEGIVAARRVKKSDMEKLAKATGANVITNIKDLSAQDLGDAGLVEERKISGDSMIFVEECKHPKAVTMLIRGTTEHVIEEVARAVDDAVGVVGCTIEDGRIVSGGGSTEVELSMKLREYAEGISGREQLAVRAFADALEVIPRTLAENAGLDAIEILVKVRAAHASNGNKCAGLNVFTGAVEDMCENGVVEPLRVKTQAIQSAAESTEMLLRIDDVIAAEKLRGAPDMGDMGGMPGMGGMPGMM
How it was run: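 Steps: chaperonin 50 nM final; add compound, 5 min RT; start with ATP, 30 uM final; hold 10 min at 37C; add ADP Transcreener HTRF reagent, 5 min; read ex 320, em 590 and 665 nm.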

[4] = biological target: D(1A) dopamine receptor (Homo sapiens) (UniProt P21728); test: HTS Assay for Allosteric Agonists of the Human D1 Dopamine Receptor: Primary Screen for Agonists (AID 488981); settings: Inducible HEK293 T-REx D1 cells, calcium-flux fluorescence, 180 s kinetic; series mostly up to 41.8 µM; also: 0% is about no effect
How it was run: (§1)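 Tetracycline-induced HEK293 T-REx cells force-coupled to calcium signalling were incubated overnight at 30 C and dye-loaded at room temperature. Calcium flux over 180 s after compound addition flagged agonists; a further 180 s read after EC20 dopamine flagged potentiators.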

[5] = biological target: D(1A) dopamine receptor (Homo sapiens) (UniProt P21728); test: HTS Assay for Allosteric Agonists of the Human D1 Dopamine Receptor: Primary Screen for Potentiators (AID 488982); settings: HEK293 T-REx D1 inducible cells, calcium flux, kinetic fluorescence; series mostly up to 8.37 µM; also: 0% is about no effect
How it was run: as §1

[6] = biological target: D(1A) dopamine receptor (Homo sapiens) (UniProt P21728); test: HTS Assay for Allosteric Agonists of the Human D1 Dopamine Receptor: Primary Screen for Antagonists (AID 488983); settings: D1 receptor cell assay, antagonist mode, qHTS titration; series mostly up to 41.8 µM;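 also: calcium flux response to an EC80 dopamine challenge measured with no-wash dye; % is scaled to controls: 0 for no effect and ±100 for the full control effect; nearly all actives have a fitted effect of over 65% in size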
How it was run: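 Calcium-flux read-out in inducible HEK293 T-REx cells expressing D1, dye-loaded 30–90 min at room temperature. Kinetic reads: 180 s after compound (agonist phase), then 180 s after an EC80 dopamine challenge.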

[7] = Validation screen for small molecules that induce genotoxicity in human embryonic kidney (HEK293T) cells expressing luciferase-tagged ELG1 (AID 493106); settings: luminescence; series mostly up to 46.1 µM; also: 0% is about no effect
How it was run: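 ELG1-luciferase reporter readout (ONE-Glo, 30 min, room temperature) after 16 hr compound treatment at 37 °C of HEK293T cells at 2,000 per well. Rising luminescence flags genotoxic stress.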

[8] = Nrf2 qHTS screen for inhibitors: Validation (AID 493153; active = well fitted inhibition curve with a large enough effect in the main read-out, with a control signal flat, not every such curve was filed as active); settings: A549 ARE-Fluc reporter, 18-24 h; Potency: luciferase luminescence; viability change: measured here: cytotoxicity max response; luciferase luminescence, at 46.1 µM (top of the series)
How it was run: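 Concentration-response on A549 ARE_Fluc reporter cells exposed 18-24 h at 37 C, 5% CO2. Cytotoxicity read first by CellTiter-Fluor fluorescence (Ex 405/Em 525), then Nrf2 inhibition by BugLite luminescence after 15 min.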

[9] = qHTS for Inhibitors of Cell Surface uPA Generation: Validation Assay (AID 493164); settings: mouse cells, plasminogen activation; series mostly up to 38.3 µM;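 also: RAW 264.7 macrophage cells exposed to compound for 18 h; 0% is about no effect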
How it was run: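 ATP-Lite luminescence read-out: ATP remains high when uPA activity-dependent LF translocation into the cytoplasm is blocked. RAW 264.7 cells, 18 h compound exposure at 37 C; 7-point titration, 2.45 nM to 38.3 uM final.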

[10] = biological target: Flap endonuclease 1 (Homo sapiens) (UniProt P39748); test: qHTS Validation Assay for the Inhibitors of Human Flap endonuclease 1 (FEN1) (AID 488816); settings: FEN1 nuclease activity, fluorogenic DNA substrate; series mostly up to 57.1 µM; also: % is scaled to controls: 0 for no effect and ±100 for the full control effect
Chain of Flap endonuclease 1 (Homo sapiens) (P39748 whole entry, looked up): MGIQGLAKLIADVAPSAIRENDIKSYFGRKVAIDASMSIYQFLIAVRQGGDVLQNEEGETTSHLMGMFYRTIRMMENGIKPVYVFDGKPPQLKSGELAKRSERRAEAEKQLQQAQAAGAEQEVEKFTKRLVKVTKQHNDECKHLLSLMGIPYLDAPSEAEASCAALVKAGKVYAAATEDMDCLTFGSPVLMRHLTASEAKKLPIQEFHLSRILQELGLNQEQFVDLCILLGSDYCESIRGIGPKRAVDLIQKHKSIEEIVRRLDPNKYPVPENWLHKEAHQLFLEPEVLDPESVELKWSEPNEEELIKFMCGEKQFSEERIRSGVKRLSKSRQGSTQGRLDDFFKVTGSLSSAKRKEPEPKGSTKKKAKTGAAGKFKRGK
How it was run: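 Steps: add FEN1 (10 nM reagent) or buffer only; pin compounds; hold 15 min at room temperature; start with substrate, 50 nM final; read at 0 and 15 min; correct, normalize and fit a four-parameter Hill curve.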

[11] = biological target: Chromobox protein homolog 1 (Homo sapiens) (UniProt P83916); test: qHTS Validation Assay for Inhibitors of HP1-beta Chromodomain Interactions with Methylated Histone Tails (AID 488953); settings: HP1-beta chromodomain / methylated histone peptide binding assay; series mostly up to 114 µM; also: nearly all actives have a fitted effect of over 50% in size; also: potency is read from the fitted curve at half-maximal effect
Chain of Chromobox protein homolog 1 (Homo sapiens) (P83916 whole entry, looked up): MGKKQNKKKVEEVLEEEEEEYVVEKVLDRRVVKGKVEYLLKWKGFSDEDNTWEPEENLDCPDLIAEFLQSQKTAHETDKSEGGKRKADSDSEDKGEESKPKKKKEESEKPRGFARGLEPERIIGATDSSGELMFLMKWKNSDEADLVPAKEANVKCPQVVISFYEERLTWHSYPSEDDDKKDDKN
How it was run: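 AlphaScreen proximity signal from streptavidin donor and nickel chelate acceptor beads (final 10 ug/mL) after 30 min dark incubation. Compounds had 30 min at room temperature with preformed complex of 50 nM HP1-beta and 50 nM b-H3(1-18)K9me3 in PBS pH 7.4 with 0.01% Tween-20.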

[12] = biological target: ATPase family AAA domain-containing protein 5 (Homo sapiens) (UniProt Q96QE3); test: Validation screen for small molecules that inhibit ELG1-dependent DNA repair in human embryonic kidney (HEK293T) cells expressing luciferase-tagged ELG1 (AID 493107); settings: HEK293T ELG1-luciferase level, luminescence, 5-fluorouridine co-treatment, 16 h; series mostly up to 46.1 µM; also: nearly all actives have a fitted effect of over 70% in size; also: potency is read from the fitted curve at half-maximal effect
Chain of ATPase family AAA domain-containing protein 5 (Homo sapiens) (Q96QE3 whole entry, looked up, the tested form may be a part): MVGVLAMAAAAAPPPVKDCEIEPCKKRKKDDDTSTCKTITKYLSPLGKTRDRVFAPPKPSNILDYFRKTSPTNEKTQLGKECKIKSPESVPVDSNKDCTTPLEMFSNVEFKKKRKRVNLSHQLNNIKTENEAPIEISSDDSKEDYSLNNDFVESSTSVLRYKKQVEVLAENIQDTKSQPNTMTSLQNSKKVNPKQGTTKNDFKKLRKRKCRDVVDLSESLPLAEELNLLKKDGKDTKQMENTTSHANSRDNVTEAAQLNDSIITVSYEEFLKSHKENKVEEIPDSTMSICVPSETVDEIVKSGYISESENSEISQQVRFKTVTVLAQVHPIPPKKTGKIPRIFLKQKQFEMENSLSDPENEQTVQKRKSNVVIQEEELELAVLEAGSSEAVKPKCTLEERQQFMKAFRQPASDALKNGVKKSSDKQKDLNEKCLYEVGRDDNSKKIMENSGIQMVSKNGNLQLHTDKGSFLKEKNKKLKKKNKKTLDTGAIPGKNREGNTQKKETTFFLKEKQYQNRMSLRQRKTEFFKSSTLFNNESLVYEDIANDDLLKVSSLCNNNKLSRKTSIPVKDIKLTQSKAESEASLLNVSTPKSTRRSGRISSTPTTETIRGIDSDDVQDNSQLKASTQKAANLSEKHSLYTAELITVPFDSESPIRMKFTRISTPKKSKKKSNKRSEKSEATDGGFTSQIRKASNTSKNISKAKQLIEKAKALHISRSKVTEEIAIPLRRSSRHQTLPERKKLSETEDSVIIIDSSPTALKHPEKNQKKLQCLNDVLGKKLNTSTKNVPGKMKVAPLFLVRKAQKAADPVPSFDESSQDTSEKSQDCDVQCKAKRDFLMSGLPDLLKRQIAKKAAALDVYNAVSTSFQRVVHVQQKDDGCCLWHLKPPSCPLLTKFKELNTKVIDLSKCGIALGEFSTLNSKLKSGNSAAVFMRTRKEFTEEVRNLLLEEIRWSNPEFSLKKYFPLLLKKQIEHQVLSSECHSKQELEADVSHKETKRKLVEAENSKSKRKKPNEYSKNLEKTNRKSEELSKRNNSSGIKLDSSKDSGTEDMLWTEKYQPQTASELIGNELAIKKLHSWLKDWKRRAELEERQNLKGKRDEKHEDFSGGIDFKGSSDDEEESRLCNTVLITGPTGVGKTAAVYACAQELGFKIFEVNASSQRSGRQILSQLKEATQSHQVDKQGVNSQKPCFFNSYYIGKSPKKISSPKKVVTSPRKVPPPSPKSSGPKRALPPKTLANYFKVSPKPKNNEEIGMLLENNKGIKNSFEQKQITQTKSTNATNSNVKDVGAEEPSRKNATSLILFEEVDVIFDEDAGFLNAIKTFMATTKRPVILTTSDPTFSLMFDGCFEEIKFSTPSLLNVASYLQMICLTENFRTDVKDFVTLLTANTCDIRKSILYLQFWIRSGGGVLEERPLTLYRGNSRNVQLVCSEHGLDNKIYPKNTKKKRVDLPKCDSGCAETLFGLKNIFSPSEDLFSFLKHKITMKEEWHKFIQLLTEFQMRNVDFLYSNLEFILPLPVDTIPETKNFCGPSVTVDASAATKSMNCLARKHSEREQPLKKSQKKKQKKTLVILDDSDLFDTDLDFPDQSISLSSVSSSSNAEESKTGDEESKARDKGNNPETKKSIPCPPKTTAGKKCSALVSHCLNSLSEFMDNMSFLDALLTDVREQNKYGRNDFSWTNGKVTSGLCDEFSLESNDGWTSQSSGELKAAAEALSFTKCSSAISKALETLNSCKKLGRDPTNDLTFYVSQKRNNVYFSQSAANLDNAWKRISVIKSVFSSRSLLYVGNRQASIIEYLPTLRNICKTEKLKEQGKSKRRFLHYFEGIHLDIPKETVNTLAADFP
How it was run: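 Luciferase read-out, ONE-Glo, 30 min at room temperature, follows 16 h co-exposure at 37 C of compound and the DNA-damaging agent 5-fluorouridine. Cells: HEK293T with ELG1-luciferase fusion, 2,000 per well, DMSO as vehicle.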

[13] = biological target: Transient receptor potential cation channel subfamily V member 1 (Homo sapiens) (UniProt Q8NER1); test: HTS Assay for Compounds that Act as Enhancers of the Vanilloid Receptor 1 (AID 488979); settings: TRPV1-expressing cells, enhancer of channel activity; series mostly up to 41.7 µM; also: 0% is about no effect
How it was run: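 TRPV1-expressing cells loaded with Fluo-8 calcium dye; compounds added and calcium influx read kinetically for 3 min (agonist phase), then capsaicin at EC20 added and read 2 min more for enhancement. Fluorescence ex 480/em 520 nm.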

[14] = biological target: Thyrotropin receptor (Homo sapiens) (UniProt P16473); test: qHTS Assay for Antagonists of the Thyroid Stimulating Hormone Receptor (AID 488980); settings: TSHR-expressing cells, cAMP antagonist read-out; series mostly up to 57.5 µM; also: 0% is about no effect
Chain of Thyrotropin receptor (Homo sapiens) (P16473 whole entry, looked up): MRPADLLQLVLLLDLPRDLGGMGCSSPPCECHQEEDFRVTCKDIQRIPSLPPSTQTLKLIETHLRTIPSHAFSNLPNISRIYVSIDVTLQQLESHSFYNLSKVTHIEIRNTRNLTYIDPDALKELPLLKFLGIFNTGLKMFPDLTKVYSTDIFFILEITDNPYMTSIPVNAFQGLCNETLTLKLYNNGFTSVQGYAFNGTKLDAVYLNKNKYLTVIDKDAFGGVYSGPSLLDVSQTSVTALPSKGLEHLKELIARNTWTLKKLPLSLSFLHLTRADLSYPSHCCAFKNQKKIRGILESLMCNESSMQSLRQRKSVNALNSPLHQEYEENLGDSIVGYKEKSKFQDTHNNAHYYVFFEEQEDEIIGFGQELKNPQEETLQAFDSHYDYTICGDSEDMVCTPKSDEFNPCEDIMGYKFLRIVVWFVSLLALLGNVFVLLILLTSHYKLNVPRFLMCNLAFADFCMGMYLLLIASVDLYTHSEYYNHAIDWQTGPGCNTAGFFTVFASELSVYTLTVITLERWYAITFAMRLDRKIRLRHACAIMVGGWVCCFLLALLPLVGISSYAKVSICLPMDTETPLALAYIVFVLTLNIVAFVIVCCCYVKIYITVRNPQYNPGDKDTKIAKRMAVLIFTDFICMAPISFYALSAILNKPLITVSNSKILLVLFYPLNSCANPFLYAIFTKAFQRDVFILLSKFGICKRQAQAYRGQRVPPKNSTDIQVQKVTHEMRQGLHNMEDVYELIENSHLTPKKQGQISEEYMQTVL
How it was run: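 Readout is cAMP by HTRF competition between cellular cAMP and cAMP-d2 for a cryptate-labelled antibody. Antagonism was assessed in TSHR-transfected HEK293 cells stimulated with 4 nM TSH (EC80, final) in the presence of RO 20-1724.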

[15] = biological target: Galactokinase (Homo sapiens) (UniProt P51570); test: qHTS Validation Assay for Inhibitors of Human Galactokinase (GALK) (AID 493189); settings: purified human GALK enzyme activity, qHTS 7-point titration; series mostly up to 57.5 µM; also: 0% is about no effect
Chain of Galactokinase (Homo sapiens) (P51570 whole entry, looked up): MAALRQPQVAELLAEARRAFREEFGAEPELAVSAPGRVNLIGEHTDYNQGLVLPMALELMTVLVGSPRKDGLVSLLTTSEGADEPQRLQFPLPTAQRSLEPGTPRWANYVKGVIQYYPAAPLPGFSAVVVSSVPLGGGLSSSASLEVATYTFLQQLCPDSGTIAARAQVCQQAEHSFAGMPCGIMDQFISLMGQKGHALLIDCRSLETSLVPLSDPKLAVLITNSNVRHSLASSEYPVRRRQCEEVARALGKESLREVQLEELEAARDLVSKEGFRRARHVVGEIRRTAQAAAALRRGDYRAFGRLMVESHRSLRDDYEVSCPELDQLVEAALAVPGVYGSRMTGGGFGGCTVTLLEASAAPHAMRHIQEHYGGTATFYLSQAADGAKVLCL
How it was run: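 5 nM GALK / 100 uM galactose / 35 uM ATP, 20 mM HEPES pH8.0, 5 mM MgCl2, 60 mM NaCl, 1 mM DTT, 0.01% BSA (final). RT 1 h; Kinase-Glo Plus luminescence.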

[16] = Validation screen for small molecules that induce DNA re-replication in SW480 colon adenocarcinoma cells (AID 504364); settings: DNA re-replication phenotype (high-content imaging); series mostly up to 46.1 µM; also: 0% is about no effect
How it was run: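 Image-based DNA content read-out: Hoechst stain 40 min, total nuclear fluorescence intensity (ex 405 nm, em 500-530 nm) after 48 h compound exposure of 250 SW480 cells/well at 37 C, 5% CO2, versus DMSO vehicle.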

[17] = biological target: Thyrotropin-releasing hormone receptor (Homo sapiens) (UniProt P34981); test: qHTS for Small Molecule Agonists and Allosteric Enhancers of Human TRH Receptor: Validation Screen for Agonists (AID 493127;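 active = calcium activation more than 3 SD above the typical response in the agonist read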;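 also: intracellular calcium rise by fluo-8 fluorescence before TRH EC20 addition; 0% is about no effect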); settings: TRH receptor agonist cell assay; at 2 µM; stronger effect = higher value
Chain of Thyrotropin-releasing hormone receptor (Homo sapiens) (P34981 whole entry, looked up): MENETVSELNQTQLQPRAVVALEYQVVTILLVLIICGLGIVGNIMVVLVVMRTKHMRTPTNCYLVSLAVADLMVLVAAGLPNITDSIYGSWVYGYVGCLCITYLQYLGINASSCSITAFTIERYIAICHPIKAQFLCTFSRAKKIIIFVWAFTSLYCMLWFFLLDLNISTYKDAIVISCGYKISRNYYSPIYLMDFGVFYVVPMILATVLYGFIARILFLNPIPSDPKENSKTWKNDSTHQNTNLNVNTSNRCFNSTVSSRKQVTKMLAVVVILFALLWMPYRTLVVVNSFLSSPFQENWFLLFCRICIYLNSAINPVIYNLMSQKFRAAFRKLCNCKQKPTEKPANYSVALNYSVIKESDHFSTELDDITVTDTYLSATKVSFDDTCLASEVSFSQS
How it was run: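 Compound-evoked intracellular calcium release in fluo-8-loaded TRHR cells, read kinetically on FDSS (Ex 480/Em 530, 1 s/cycle) after 23 nL pintool transfer. Agonist phase preceded 10 nM TRH EC20 addition.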

CC(C)(O)[C@@H]1C2OC(=O)[C@@H]1[C@]1(O)C[C@H]3O[C@]34C(=O)O[C@H]2[C@]14C (tested in a mixture with another compound)
inactive: Potency [1] | Potency [2] | outcome [3] | Potency [4] | Potency [5] | Potency [6] | Potency [7] | Potency [8] | outcome [9]
-3%: viability change [8]

COc1ccc2c(c1)c(CCN1CCOCC1)c(C)n2C(=O)c1cccc(Cl)c1Cl
active: Potency [11] 44.7 µM | Potency [12] 8.2 µM
inactive: Potency [1] | Potency [10] | outcome [3] | Potency [4] | Potency [5] | Potency [6] | Potency [7] | outcome [9]

C[N+](C)(C)CC#CCN1CCCC1=O
2.69%: viability change [8]
inactive: Potency [1] | Potency [10] | Potency [2] | outcome [3] | outcome [13] | outcome [14] | Potency [5] | Potency [6] | Potency [7] | Potency [8] | outcome [9] | outcome [15] | Potency [16]

CCCC[N+]1(C)C2CC(OC(=O)[C@H](CO)c3ccccc3)CC1C1OC12 (some centres not stated)
-6.93%: viability change [8]
inactive: Potency [1] | Potency [2] | Potency [11] | outcome [3] | Potency [4] | Potency [6] | Potency [7] | Potency [12] | Potency [8] | outcome [9]

CCOC(=O)c1ncn2c1[C@@H]1CCCN1C(=O)c1cc(OC)ccc1-2
inactive: Potency [1] | Potency [10] | Potency [2] | Potency [11] | outcome [3] | outcome [13] | outcome [14] | Potency [4] | Potency [6] | Potency [7] | Potency [8] | outcome [9] | outcome [15] | Potency [16]
-9.51%: viability change [8]

NC(=O)c1cc(N2CC2)c([N+](=O)[O-])cc1[N+](=O)[O-]
inactive: Potency [1] | Potency [2] | Potency [11] | outcome [3] | outcome [13] | outcome [14] | Potency [4] | Potency [5] | Potency [6] | Potency [7] | activation [17] 0.0625% | outcome [9] | Potency [16]

CCCN(CCC)[C@@H]1CCc2cccc(O)c2C1
-3.45%: viability change [8]
inactive: Potency [1] | Potency [2] | outcome [3] | outcome [13] | outcome [14] | Potency [4] | Potency [5] | Potency [6] | Potency [7] | Potency [12] | Potency [8] | outcome [9] | outcome [15] | Potency [16]

C[C@H](N)Cc1cccc(C(F)(F)F)c1
inactive: Potency [1] | Potency [10] | Potency [2] | outcome [3] | Potency [4] | Potency [5] | Potency [6] | Potency [7] | Potency [12] | Potency [8] | outcome [9]
-8.9%: viability change [8]

CCCCCCC(C)(C)c1ccc([C@@H]2C[C@H](O)CC[C@H]2CCCO)c(O)c1
3.03%: viability change [8]
inactive: Potency [1] | Potency [10] | outcome [3] | outcome [13] | outcome [14] | Potency [4] | Potency [6] | Potency [7] | activation [17] 1.06% | Potency [8] | outcome [9] | outcome [15] | Potency [16]

NC(=O)COc1c(F)cc(SCCNS(=O)(=O)c2ccccc2)cc1F
inactive: Potency [1] | Potency [2] | Potency [11] | outcome [3] | outcome [13] | outcome [14] | Potency [4] | Potency [5] | Potency [6] | Potency [7] | Potency [12] | activation [17] 0% | outcome [9] | outcome [15] | Potency [16]

CC(C)(C)c1cc(C=C(C#N)C#N)cc(C(C)(C)C)c1O
active: Potency [1] 16.8 µM | Potency [11] 7.94 µM | Potency [12] 2.31 µM
inactive: Potency [10] | outcome [3] | outcome [13] | outcome [14] | Potency [4] | Potency [5] | Potency [7] | activation [17] 0.125% | outcome [9] | outcome [15]

CC(=O)c1c(O)c(C)c(O)c(Cc2c(O)c3c(c(C(=O)/C=C/c4ccccc4)c2O)OC(C)(C)C=C3)c1O
active: Potency [1] 2.12 µM | Potency [11] 12.6 µM
inactive: Potency [10] | outcome [3] | outcome [13] | outcome [14] | Potency [4] | Potency [6] | Potency [7] | outcome [9]

C[N+](C)(C)CCOC(=O)CBr
-12.9%: viability change [8]
inactive: Potency [1] | Potency [2] | Potency [11] | outcome [3] | outcome [13] | Potency [4] | Potency [6] | Potency [7] | activation [17] 1.06% | Potency [8] | outcome [9] | outcome [15] | Potency [16]

CCCN(CCC)[C@H]1CCc2c(F)ccc(O)c2C1
inactive: Potency [1] | Potency [2] | outcome [3] | outcome [13] | outcome [14] | Potency [4] | Potency [5] | Potency [6] | Potency [7] | Potency [12] | activation [17] -3.06% | Potency [8] | outcome [9] | outcome [15] | Potency [16]
-8.48%: viability change [8]
